Assay [1] can be described thus: A549 cell viability effects, profiling panel, calcein-AM fluorescence, 48 h, basal (AID 1162). Further: test concentration not given here. To be noted: higher = more signal.
A short description of assay [2]: adipocyte viability effects, profiling panel, cell-based, 3T3-L1 adipocytes, calcein-AM fluorescence, 48 h, basal (AID 1163). Further: test concentration not given here. To be noted: 3T3-L1 adipocytes viability, higher = more signal.
Assay [3] in a line: HepG2 cell viability effects, profiling panel, calcein-AM fluorescence, 48 h, basal (AID 1164). Further: test concentration not given here. To be noted: higher = more signal.
Assay [4] in a line: MM1S cell viability effects, profiling panel, calcein-AM fluorescence, 48 h, basal (AID 1165).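 Further: viability of MM1S multiple myeloma cells under basal unstimulated conditions; test concentration not given here.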 To be noted: higher = more signal.
Assay [5] can be described thus: basal RPMI8226 viability, no added stimulus, profiling panel, cell-based, calcein-AM fluorescence, 48 h, PK04 Diversity Set (AID 1166).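 Further: cells grown under basal conditions without added stimulus; test concentration not given here.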 The conditions noted are these: RPMI8226 myeloma viability, higher = more signal.
Assay [6] in a line: basal HepG2 mitochondrial membrane potential changes, profiling panel, cell-based, JC-1 fluorescence, 24 h, 100 nL compound (AID 1167). Further: test concentration not given here. The conditions noted are these: higher = more signal.
Assay [7] is described as follows: basal 3T3-L1 adipocyte mitochondrial potential changes, profiling panel, cell-based, JC-1 fluorescence, 3T3-L1 adipocytes, 24 h, 100 nL compound (AID 1168). Further: test concentration not given here. To be noted: JC-1 mitochondrial fluorescence, higher = more signal, called active from +8 up or from −8 down.
A short description of assay [8]: basal RPMI8226 mitochondrial membrane potential changes, profiling panel, cell-based, JC-1 fluorescence, 24 h, 100 nL compound (AID 1169). Further: test concentration not given here. The conditions noted are these: RPMI8226 myeloma, JC-1 mitochondrial potential fluorescence, higher = more signal.
Assay [9] in a line: basal MM1S mitochondrial membrane potential changes, profiling panel, cell-based, JC-1 fluorescence, 24 h, 100 nL compound (AID 1170). Further: test concentration not given here. The conditions noted are these: higher = more signal.
A short description of assay [10]: A549 lung cancer cell viability effects, profiling panel, resazurin fluorescence, 24 h, PK04 Diversity Set (AID 1171). Further: test concentration not given here. The conditions noted are these: higher = more signal, called active from +8 up or from −8 down. A general note: Resazurin is reduced to fluorescent resorufin, in cell work by metabolically active cells.
A short description of assay [11]: HepG2 liver cancer cell viability effects, profiling panel, resazurin fluorescence, 24 h, PK04 Diversity Set (AID 1172). Further: test concentration not given here. To be noted: higher = more signal.
Assay [12] in a line: basal S. cerevisiae growth modulation, no modifier, primary screen, OD600, strain BY4716, 24 h, basal condition (AID 1173). To be noted: OD600, 24 h, higher = more signal, called active from +8 up or from −8 down.
Assay [13] is described as follows: MM1S myeloma cell viability, profiling panel, resazurin fluorescence, basal, 24 h, PK04 Diversity Set (AID 1174).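 Further: MM1S multiple myeloma cell line; test concentration not given here.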 To be noted: higher = more signal, called active from +8 up or from −8 down.
Assay [14] deals with Dihydroorotate dehydrogenase (quinone), mitochondrial (Plasmodium falciparum (isolate 3D7)) (UniProt Q08210). In words: PfDHODH enzyme inhibitors, primary screen, biochemical, C-terminal His tag, absorbance 600 nm (AID 1175).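 Further: recombinant parasite enzyme with a five histidine tag at its C terminus; test concentration not given here.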 To be noted: DCIP absorbance 600 nm, higher = more signal, called active from +8 up or from −8 down.
Chain of Dihydroorotate dehydrogenase (quinone), mitochondrial (Plasmodium falciparum (isolate 3D7)) (Q08210 whole entry, looked up): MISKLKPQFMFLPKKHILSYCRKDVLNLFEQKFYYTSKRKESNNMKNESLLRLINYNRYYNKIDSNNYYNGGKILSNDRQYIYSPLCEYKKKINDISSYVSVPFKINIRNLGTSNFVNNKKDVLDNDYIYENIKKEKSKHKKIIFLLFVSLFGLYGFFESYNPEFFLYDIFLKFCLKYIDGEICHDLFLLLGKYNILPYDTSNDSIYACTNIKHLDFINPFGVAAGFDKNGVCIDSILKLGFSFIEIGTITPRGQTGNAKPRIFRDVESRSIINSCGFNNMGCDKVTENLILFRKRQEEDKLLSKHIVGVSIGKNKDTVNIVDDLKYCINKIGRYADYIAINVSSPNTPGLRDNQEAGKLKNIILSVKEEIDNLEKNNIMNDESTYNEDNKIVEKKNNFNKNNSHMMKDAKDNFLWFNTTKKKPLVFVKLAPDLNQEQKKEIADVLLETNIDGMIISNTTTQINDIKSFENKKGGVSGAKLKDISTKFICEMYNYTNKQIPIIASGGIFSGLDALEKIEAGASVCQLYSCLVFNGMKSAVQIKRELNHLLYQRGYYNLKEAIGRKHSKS
The nature of assay [15]: P. aeruginosa biofilm formation inhibitors, primary screen, strain PAO1, LB-PBS medium, absorbance 600 nm (AID 1176). Further: test concentration not given here. The conditions noted are these: P. aeruginosa PAO1 growth/biofilm, A600, 12 h; higher = more signal.
Assay [16] can be described thus: S. cerevisiae RM11-1a growth modifiers, primary screen, strain RM11-1a, OD600, basal, 24 h (AID 1177).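 Further: cultures grown under basal conditions with no added stressor; test concentration not given here.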 To be noted: OD600, 24 h, higher = more signal, called active from +8 up or from −8 down.
Assay [17] in a line: E. coli acrAB mutant growth effects, primary screen, E. coli filamentation inducers, strain DRC39, OD650, 24 h (AID 1178).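 Further: growth measured as culture turbidity by optical density at 650 nm; test concentration not given here.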 To be noted: higher = more signal, called active from +8 up or from −8 down.
Assay [18] in a line: E. coli acrAB mutant growth effects, primary screen, E. coli filamentation inducers, strain DRC39, OD650, 48 h (AID 1179).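 Further: screen aims at cell division blockers that make cells filament.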 The conditions noted are these: E. coli DRC39 delta-acrAB growth, higher = more signal, called active from +8 up or from −8 down.
A short description of assay [19]: RPMI8226 myeloma cell viability, profiling panel, resazurin fluorescence, basal, 24 h, PK04 Diversity Set (AID 1180).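 Further: RPMI8826 multiple myeloma cell line at 5000 cells per well; test concentration not given here.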 To be noted: higher = more signal.
In assay [20] the target is E3 ubiquitin-protein ligase XIAP (Homo sapiens) (UniProt P98170). The experiment in a line: XIAP binders, primary screen, biophysical, small-molecule microarray, fluorescence 635 nm (AID 1181).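 Further: score merges 667 nm emission and signal to noise over triplicate slides.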 To be noted: small-molecule microarray binding, higher = more signal.
Chain of E3 ubiquitin-protein ligase XIAP (Homo sapiens) (P98170 whole entry, looked up): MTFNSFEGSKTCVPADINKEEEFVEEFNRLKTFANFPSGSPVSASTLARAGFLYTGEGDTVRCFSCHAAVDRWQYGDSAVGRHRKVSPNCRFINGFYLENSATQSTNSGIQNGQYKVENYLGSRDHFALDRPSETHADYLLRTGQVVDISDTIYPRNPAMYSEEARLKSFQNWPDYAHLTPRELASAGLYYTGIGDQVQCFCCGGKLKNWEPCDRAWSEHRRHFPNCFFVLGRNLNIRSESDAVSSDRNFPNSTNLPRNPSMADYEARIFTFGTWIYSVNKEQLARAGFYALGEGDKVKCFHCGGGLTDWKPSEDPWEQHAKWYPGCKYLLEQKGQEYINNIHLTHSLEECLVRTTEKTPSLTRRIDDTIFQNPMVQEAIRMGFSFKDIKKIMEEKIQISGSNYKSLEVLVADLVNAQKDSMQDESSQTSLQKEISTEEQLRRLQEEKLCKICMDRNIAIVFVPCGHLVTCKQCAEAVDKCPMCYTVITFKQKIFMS

Values joined by “and” are separate entries in the source; they are usually repeats but may differ in a detail not shown here. Identical values can stand only once. Some compounds were tested as several samples or in several runs, with calls that do not always agree. Active and inactive are the calls of the source. Unless noted, how the calls were made is not given here.

On to `CO[C@@H]1COC(=O)CC=C[C@H](C)COC(=O)[C@H](C)NC(=O)CC=C[C@H]1C`, for which the z-score in assay [1] is 0.158; in assay [2] it was 0.31; in assay [3], 0.46; in [4], 0.122; in assay [5], 0.353; in [6] it was 1.04. Also, the z-score in assay [7] was 0.214 (inactive); in [8], -0.0124; in assay [9], 0.955; in assay [10], 0.162 (inactive); in [11], 0.496; in assay [12] it was 0.699 (inactive). The z-score is 0.859 (inactive) in assay [13]; -0.531 (inactive) in assay [15]; 1.25 (inactive) in [16]; 0.365 (inactive) in assay [17]; -0.896 (inactive) in assay [18]; 0.74 in assay [19]. Further, the composite z-score was 1.09 (inactive) in [14] and -0.0936 in [20].

Take `COC(=O)[C@@]1(Cc2ccc(F)cc2)[C@H]2c3cc(C(=O)N4CCCC4)n(Cc4c(CO)[nH]cc(C)c4=O)c3C[C@H]2CN1C(=O)c1ccccc1`: the z-score in [1] was -1.51 and -0.994; in assay [2], 0.284 and -0.41; in assay [3], -0.272 and -0.426; in assay [4] it was -1.2 and -0.26; in assay [5], -1.34 and -0.473; in assay [6], 1.07 and 0.498. Further, the z-score is -0.217 (inactive) and -1.18 (inactive) in [7]; -0.409 and 0.893 in [8]; 0.1 and 0.277 in assay [9]; -0.133 (inactive) and 2.11 (inactive) in [10]; -0.605 and 1.06 in assay [11]; 1.61 (inactive) and 2.35 (inactive) in assay [12]. The z-score is -1.14 (inactive) and -0.131 (inactive) in assay [13]; 1.38 (inactive) and 0.895 (inactive) in assay [15]; 1.33 (inactive) and 1.72 (inactive) in [16]; -0.573 (inactive) and -0.476 (inactive) in [17]; -0.104 (inactive) and -0.339 (inactive) in [18]; -1.14 and -1.39 in assay [19]. In addition, the composite z-score in [14] was 0.0634 (inactive) and 0.524 (inactive); in assay [20], 0.221 and 0.0726.

For `C=CCN(C(=O)C(c1cccs1)N(C(=O)/C=C\C(=O)O)c1ccc(CCO)cc1)C(C)(C)C` (stereo not given), the z-score was -0.392 and -0.51 in assay [1]; -0.589 and -1.1 in assay [2]; -0.0749 and -0.55 in assay [3]; -1.18 and 0.821 in assay [4]; 0.3 and 0.317 in assay [5]; -0.178 and -0.341 in assay [6]. For the same molecule, the z-score was 0.529 (inactive) and -0.179 (inactive) in assay [7]; 0.185 and 0.0345 in assay [8]; 0.75 and 0.721 in [9]; -0.0762 (inactive) and -0.389 (inactive) in [10]; -0.388 and -0.35 in assay [11]; -2.06 (inactive) and -0.483 (inactive) in assay [12]. For the same molecule, the z-score is 0.448 (inactive) and 0.224 (inactive) in assay [13]; 0.289 (inactive) and -0.332 (inactive) in assay [15]; -0.0345 (inactive) and -0.122 (inactive) in [16]; 0.592 (inactive) and -0.113 (inactive) in assay [17]; 0.864 (inactive) and 0.356 (inactive) in assay [18]; 0.0456 and 0.0755 in assay [19]. Also, the composite z-score is -2.45 (inactive) and -0.818 (inactive) in [14]; -0.232 and -0.145 in assay [20].

For `COC(=O)[C@@]1(Cc2ccccc2)[C@H]2c3cc(C(=O)N(C)C)n(Cc4ccc(C)c(F)c4F)c3C[C@H]2CN1C(=O)c1ccccc1`, the z-score in assay [1] was -3.17 and -1.66; in assay [2], 0.42 and 0.702; in [3] it was -2.78 and -1.77; in assay [4], -3.27 and -3.16; in [5] it was -4.73 and -4.71; in assay [6], -2.92 and -1. For the same molecule, the z-score is -1.35 (inactive) and -1.29 (inactive) in assay [7]; -0.926 and -0.872 in assay [8]; -3 and -1.7 in [9]; -3.06 (inactive) and -1.94 (inactive) in assay [10]; -2.95 and -1.72 in [11]; -0.265 (inactive) and 0.53 (inactive) in assay [12]. In addition, the z-score was -9.12 (active) and -3.68 (inactive) in assay [13]; 3.02 (inactive) and 2.16 (inactive) in assay [15]; 0.526 (inactive) and 0.401 (inactive) in assay [16]; -0.347 (inactive) and -1.25 (inactive) in assay [17]; -0.834 (inactive) and -0.836 (inactive) in assay [18]; -6.06 and -3.79 in assay [19]. Also, the composite z-score is -3.37 (inactive) and -0.0662 (inactive) in assay [14]; 0.188 and 0.122 in assay [20].

Consider `C[C@@H]1CC[C@H]2C(=O)NC[C@@H](O)CN2[C@H]1c1ccc(Br)cc1`, for which the z-score in assay [1] was -0.179 and 0.44; in assay [2], -0.856 and 0.491; in [3], -0.141 and 0.284; in assay [4], 0.211 and -0.52; in assay [5] it was -0.239 and -0.0289; in assay [6], -0.606 and 0.493. Further, the z-score in assay [7] was -0.455 (inactive) and 0.104 (inactive); in assay [8], -0.606 and 0.0684; in assay [9], 0.0814 and -0.633; in [10], 0.153 (inactive) and -0.285 (inactive); in [11] it was -0.278 and -0.27; in [12] it was -0.228 (inactive) and -0.64 (inactive). The z-score was -0.503 (inactive) and 0.138 (inactive) in [13]; 0.684 (inactive) and -0.27 (inactive) in assay [15]; -0.154 (inactive) and 0.502 (inactive) in assay [16]; 0.514 (inactive) and 0.669 (inactive) in [17]; -0.882 (inactive) and 0.26 (inactive) in [18]; -0.149 and 0.435 in assay [19]. Moreover, the composite z-score is -0.679 (inactive) and 0.382 (inactive) in assay [14]; -0.0238 and -0.102 in assay [20].

The values are drawn from PubChem BioAssay.
